Screens deposited in PubChem by National Center for Advancing Translational Sciences (NCATS).
In the library only some 12% were active in any assay of this set; here they are far more common.
SARS PLP yeast = blocks SARS-CoV papain-like protease in a yeast assay | S. cerevisiae expressing SARS-CoV PLpro, growth rescue | Potency, µM (highest dose often 32.9 µM), without a hit: top-dose activity, positive = growth rescue, hits mostly activators | 0.19% of 330,000 active; also: potency is read from the fitted curve at half-maximal effect; 0% is about no effect; nearly all actives have a fitted effect of over 55% in size
NS1 function inh = influenza NS1 inhibition; 0.4% of 270,000 active; Potency, µM (series often up to 46.1 µM), without a hit: at the highest dose activity, positive = more growth; AID 2326; also: potency is read from the fitted curve at half-maximal effect; actives are rising curves; nearly all actives have a fitted effect of over 50% in size
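Read-out: OD600 growth recovery of NS1-expressing budding yeast. Cells grown overnight at 30C in -URA glucose medium, washed, resuspended and diluted 1:100 in 2% galactose assay medium, pH 6.0. Same strain lacking NS1 served as positive control.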
Cycloheximide cs = counter-screen hit for Shiga toxin inhibitors, cycloheximide | cell reporter, cycloheximide protein synthesis inhibition counterscreen | max response, % | 12% of 300,000 active | AID 2314; in the data active = max response mostly above about 13%, no sharp cut-off; inactive = mostly below about 14%; also: read at 38.3 µM for the half of the compounds with a filed dose; 0% is about no effect
Shiga inhibitor = blocks Shiga toxin action in Vero cells. inhibition, % at 38.7 µM. Vero cells, Shiga toxin protein synthesis inhibition reporter. AID 2315. 9.2% of 290,000 active; in the data active = inhibition mostly above about 28%, no sharp cut-off; inactive = mostly below about 43%; also: 0% is about no effect
The depositor's hits bear a star; ? = inconclusive; . = no result shown; + = active, no number. Unless noted, calls follow the shape of the full dose curve.

SMILES | SARS PLP yeast | NS1 function inh | Cycloheximide cs | Shiga inhibitor
CCC(=O)N(c1ccc(C(=O)O)cc1)c1nc(-c2ccc(OC)cc2)c(C)s1 | -2% | . | -5 | 7
COc1ccccc1OCC(=O)Nc1nc2c(s1)CCCC2 | -5% | -29% | 49* | 78*
Nc1ccccc1Sc1nc2ccccc2[nH]1 | -6% | . | 23* | 59*
O=C(O)c1ccc(N=N/C(=N\Nc2ccc(C(=O)O)cc2)c2ccccc2)cc1 | -1% | . | . | .
O=C(Cn1cc([N+](=O)[O-])ccc1=O)N1CCc2ccccc21 | 3% | . | . | .
Oc1ccc(-c2csc(Nc3ncccn3)n2)cc1 | -4% | 14% | 39* | 122*
COc1c(C)cc(S(=O)(=O)NCc2ccco2)c(C)c1C | 0% | 3% | 15* | 21
CCCc1cc(C(=O)NCc2ccc(OC)cc2)no1 | 6% | -50% | 21* | 77*
COc1ccc(CN(C(=O)CNC(=O)c2ccco2)C(C(=O)NCC2CCCO2)c2ccc(OC)c(OC)c2)cc1 (stereo not drawn) | 0% | 6% | 4 | 12
Brc1ccc(-c2noc(COc3ccc4ccccc4c3)n2)o1 | 7% | -2% | 9 | 10
CCOC(=O)c1ccc(S(=O)(=O)N2CCN(C/C=C/c3ccccc3)CC2)cc1 | -1% | . | . | .
O=C(CN1CCCCC1)N/N=C/c1cc2ccccc2nc1Cl | 4% | . | 14 | 29
COc1ccc(C(=O)c2ccccc2)c(OCC(=O)NC2CC2)c1 | -1% | -11% | -2 | -22
O=C(NC1CCCCC1)c1cc2nc3c(c(C(F)(F)F)n2n1)CCCC3 | -4% | -12% | 45* | 79*
Cc1ccc(NC(=O)CSc2nnc(CNC(=O)c3ccco3)n2C)c(C)c1 | 8% | . | . | .
Cc1ccnc(NC(=O)c2cccc(S(=O)(=O)N3CCN(c4ccccc4)CC3)c2)c1 | -6% | . | . | .
O=C(CNC(=O)c1sc2ccccc2c1Cl)OCc1ccccc1 | -8% | -20% | 11 | -5
CCCSc1ccc(C(=O)Nc2ccc(F)cc2F)cn1 | 1% | -2% | 30* | 30
Cc1cccc(N=CC=C2OC(C)(C)C(C)(C)O2)c1 | 22% | -2% | 36* | 108*
COc1ccc(OC)c(/C=C/c2ccc3cccc(O)c3n2)c1 | -5% | -10% | 59* | 89*
Clc1nc2ccccc2cc1/C=N/Nc1nc2ccccc2[nH]1 | -11% | 4% | 41* | 21
Nc1ncc(Br)cc1S(=O)(=O)NCCC(=O)N1CCN(c2ccccc2)CC1 | 3% | -22% | -6 | -9
CCOC(=O)C(=O)N(Nc1ccc(C)cc1)c1ccc(C)cc1 | -1% | -10% | 16* | 72*
Oc1ccccc1Nc1ncnc2c1oc1ccccc12 | -5% | -9% | 39* | 46
CC1CCC(=C(C#N)c2nc(-c3cc4ccccc4oc3=O)cs2)CC1 (stereo not drawn) | -3% | 12% | 23* | 30*
SMILES | SARS PLP yeast | NS1 function inh | Cycloheximide cs | Shiga inhibitor
Cc1cc(C)c(S(=O)(=O)N2CCC3(CC2)OCCN3S(=O)(=O)c2cccs2)c(C)c1 | 1% | . | . | .
COc1ccc(CCC(=O)N2CCCc3ccccc32)cc1 | -3% | -6% | 16 | -21
N#Cc1ccc(-c2ccc(OCC(=O)NCCCN3CCCC3=O)cc2)cc1 | -13% | . | 17 | 35
O=C(NC(=S)NNC(=O)c1ccc(Cl)cc1Cl)c1cccnc1 | -23% | -13% | -3 | 32
COc1cccc(-n2c(SCC(N)=O)nnc2-c2ccncc2)c1 | -8% | 5% | -2 | -8
COc1ccc(-c2ccc(=O)n(Cc3ccccc3)n2)cc1 | -4% | 2% | 21* | 28*
Clc1ccc(-c2csc(N/N=C/c3ccco3)n2)cc1 | -2% | 17% | 38* | 79*
Cc1c([N+](=O)[O-])c([N+](=O)[O-])nn1CC(=O)N1CCCCC1 | 8% | -19% | -4 | -4
Cc1ccc(NC(=O)Cc2nnc(SCC(=O)c3ccc(Br)cc3)n2C)cc1 | 13% | -2% | -5 | -7
COc1ccc(C(=O)Nc2ccc(Cl)cc2C(=O)NCc2ccco2)cc1OC | 4% | -52% | 43* | 55*
Cc1ccc(-c2cc(C(=O)Nc3cc(C)ccc3O)no2)cc1 | ? | -1% | 12 | 20
COc1ccc(NC(=O)c2sc3nc(N4CCOCC4)c4c(c3c2N)CCCC4)c(OC)c1 | 7% | 8% | -4 | -6
c1ccc(COc2ccc(CNn3cnnc3)cc2)cc1 | -1% | -4% | 26* | 65*
CC1(C(=O)NNC(=O)c2ccc(=O)oc2)CC1Br (stereo not drawn) | -1% | 4% | 13* | 24
COc1cccc2sc(Nc3nc4ccc(NC(C)=O)cc4s3)nc12 | -7% | ? | 22* | 44*
CCOc1ccc(OCCC(=O)OCC(=O)N2CCN(S(=O)(=O)c3ccc(Cl)cc3)CC2)cc1 | -1% | -42% | 35* | 54*
CC(C)(C)NS(=O)(=O)c1ccc(CCC(=O)Nc2ccc3c(c2)OCO3)cc1 | -8% | -1% | -3 | -6
Cc1cccc(CCNc2nc3ccc(C)cc3n3cnnc23)c1 | -3% | 4% | 30* | 74*
N#Cc1c(NC(=O)c2cc([N+](=O)[O-])ccc2N2CCOCC2)sc2c1CCCC2 | 14% | 7% | 30* | +
COc1ccc(C(=O)NN/C(C)=C/C(=O)c2ccccc2)cc1 | -2% | 12% | 11* | 62
CC(C)CC(C(=O)NCc1ccccn1)N1C(=O)c2ccccc2C1=O (stereo not drawn) | 2% | 1% | -1 | -5
NCCN1C(=O)c2ccccc2[C@@]1(O)c1ccc(Cl)cc1 | . | 0% | . | .
CC12CCC(C(=O)N3CCN(c4ccccc4)CC3)(CC1=O)C2(C)C (stereo not drawn) | -5% | -36% | 2 | -17
CCOCCCNS(=O)(=O)c1ccc(Br)cc1 | 3% | 5% | -3 | -10
Cc1ccc(S(=O)(=O)Cc2cn3cccnc3n2)cc1 | 0% | -6% | 2 | 8
SMILES | SARS PLP yeast | NS1 function inh | Cycloheximide cs | Shiga inhibitor
Cc1cccc(NC(=O)C(=O)N/N=C/c2ccncc2)c1 | -2% | . | 1 | 9
Cc1ccc(-c2nc3ccccc3c(=O)n2NC(=S)N(C)C)cc1 | -12% | 3% | -2 | 2
O=[N+]([O-])c1ccc(O)c(N=Cc2sc3ccccc3c2O)c1 | ? | -4% | 60* | 61*
Cc1ccc(OCC(=O)O/N=C(\N)c2ccncc2)cc1C | -9% | -22% | 29* | 54*
CCCOc1ccc(CN(CCC#N)C(=S)NC(=O)c2ccccc2)cc1 | -30% | -59% | 23* | -32
CCOC(=O)c1ccc(NC(=O)N2CCN(CCc3ccccc3)CC2)cc1 | -1% | -4% | 20* | 12
COc1ccc(Nc2nc(-c3ccc(OC)cc3)c(CCC(=O)O)s2)cc1 | 2% | 6% | 2 | -6
CC1=C(C(=O)Nc2cccc(C(=O)NCc3ccc(F)cc3)c2)SCCO1 | . | -3% | -7 | -7
CC1(C)OC(=O)N(NCc2ccccc2)C1(C)O (stereo not drawn) | -2% | 1% | -6 | -6
COc1ccc(N)c2c1C(=O)c1ccccc1C2=O | -97% | -32% | 51* | 60*
CSc1ccccc1OCc1cc(C(=O)N(Cc2nccn2C)C(C)C)no1 | 1% | 7% | 29* | 37
Oc1ccccc1C1N=C(c2ccccc2)NC(c2ccccc2)=N1 | -14% | -6% | 1 | -15
Cc1nc(-c2ccc(NC(=O)c3ccco3)cc2)cs1 | -7% | -63% | 11* | 28
